Here are results for 24 compounds from PubChem BioAssay (Tox21).

SMILES strings stand for the structures. Records with an inconclusive call do not appear. Entries that show only a call come without a potency. A number with no mark means an inactive call. Active and inactive are the calls of the source. The call rests on the fitted dose curve.
Potency means the concentration at half of the fitted maximal effect.

This test deals with Acetylcholinesterase (Homo sapiens) (UniProt P22303). Put plainly: Acetylcholinesterase (AChE) small molecule antagonists: colormetric cell-based qHTS assay (AID 1347395). Further: nearly all actives have a fitted effect of over 30% in size. The note with it: SH-SY5Y cells AChE activity, colorimetric (Ellman); series mostly up to 115 µM. Put shortly: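 After overnight attachment at 37 C, SH-SY5Y cells get 30 min compound exposure; detection cocktail (acetylthiocholine, DTNB) then incubates 90 min at 37 C, and absorbance reflects AChE-generated thiocholine.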
Sequence of Acetylcholinesterase (Homo sapiens) (P22303 whole entry, looked up): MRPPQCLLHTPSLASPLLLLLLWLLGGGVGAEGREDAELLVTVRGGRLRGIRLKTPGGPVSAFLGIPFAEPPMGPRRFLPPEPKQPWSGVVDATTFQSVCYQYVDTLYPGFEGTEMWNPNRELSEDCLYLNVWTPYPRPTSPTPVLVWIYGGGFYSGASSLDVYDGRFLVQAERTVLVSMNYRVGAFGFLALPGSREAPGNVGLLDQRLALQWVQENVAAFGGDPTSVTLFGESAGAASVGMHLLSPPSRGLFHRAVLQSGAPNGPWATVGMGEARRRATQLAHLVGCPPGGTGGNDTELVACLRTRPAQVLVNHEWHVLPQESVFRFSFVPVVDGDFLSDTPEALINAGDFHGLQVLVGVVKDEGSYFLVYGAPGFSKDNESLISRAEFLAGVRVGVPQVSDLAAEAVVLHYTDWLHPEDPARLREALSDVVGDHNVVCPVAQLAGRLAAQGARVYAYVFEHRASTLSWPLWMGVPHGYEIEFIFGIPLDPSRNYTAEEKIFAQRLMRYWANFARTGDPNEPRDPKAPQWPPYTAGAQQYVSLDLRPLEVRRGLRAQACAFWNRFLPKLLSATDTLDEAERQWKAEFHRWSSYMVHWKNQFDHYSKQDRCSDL
Regarding `Cc1ccc2c(c1[N+](=O)[O-])C(=O)c1ccccc1C2=O`, the Potency is 0.781 µM (active).
With `CN1CCN(C2=Nc3ccccc3Oc3ccc(Cl)cc32)CC1`, the Potency entry was “inactive”.
Still for that read-out and setting: the value for `CCCCOC(=O)CCCCC(=O)OCCCC` was “inactive”; that for `C/C(=N\[Si](C)(C)C)O[Si](C)(C)C` was “inactive”; that for `Fc1ccc(C(c2ccc(F)cc2)N2CCN(C/C=C/c3ccccc3)CC2)cc1` was “inactive”.
In the case of `CCCCCCCCCC[N+](C)(C)[O-]`, the Potency entry was “inactive”.
Still for that read-out and setting: to `COC(=O)CC#N` belongs “inactive”; to `CC(=N\O)/C(C)=N/O`, “inactive”.
As to `COc1ccccc1N1CCN(CC(O)COc2cc(OC)c(OC)c(OC)c2)CC1` (centres undefined), the Potency result was “inactive”.
Turning to `CNCC(O)c1ccc(O)c(O)c1` (centres undefined), the call was inactive.
As to `O=C(O)[C@H](O)c1ccccc1`, the Potency entry is “inactive”.
Regarding `OCC(CO)N[C@H]1C[C@](O)(CO)[C@@H](O)[C@H](O)[C@H]1O`, the Potency entry is “inactive”.
The same measure, in the same setting: the value for `Clc1ccc2n[nH]nc2c1` was “inactive”.
For the compound `O=S(=O)(O)c1ccc2c(N=Nc3ccc(S(=O)(=O)O)c4ccccc34)c(O)c(S(=O)(=O)O)cc2c1`, the activity, negative = inhibition is -0.661% [at 10.5 µM].
`CSSc1ccoc1C`: the Potency result is “inactive”.
As for `CCCCCCCC/C=C\CCCCCCCC(=O)N(C)CC(=O)O`, the Potency result was “inactive”.
The same measure, in the same setting: to `C#CC(O)C(CC)CCCC` (centres undefined) belongs “inactive”.
Consider `O=C(c1ccco1)N1CCNCC1`, for which the Potency result was “inactive”.
On to `CC1COc2c(N3CCN(C)CC3)c(F)cc3c(=O)c(C(=O)O)cn1c23` (centres undefined), for which the Potency result is “inactive”.
Take `O=C(O)c1ccc(O)c(O)c1`: the Potency result is “inactive”.
Turning to `CC(O)C1CCCCC1` (centres undefined), the Potency result was “inactive”.
Turning to `C1=CCC(c2ccccc2)CC1` (centres undefined), the Potency result was “inactive”.
The same measure, in the same setting: to `C/C=C/C(=O)C1=C(C)C=CCC1(C)C` belongs “inactive”.
With `C[N+]1([O-])CCOCC1`, the Potency entry was “inactive”.
